Test [1] concerns C33A. Put plainly: Primary qHTS to identify gynecologic anti-cancer compounds using libraries of approved drugs and bioactive compounds (AID 1345084). Further: nearly all actives have a fitted effect of over 55% in size. Further: potency means the concentration at half of the fitted maximal effect. Particulars: Gynecologic cancer cell panel viability, ATPlite luminescence, 48 h; series mostly up to 57.5 µM. A digest of the protocol:
(§1)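 Cytotoxicity screen measuring ATP content by luciferase luminescence. Each compound is applied at five concentrations for 48 h at 37 C with 5% CO2.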
(In general: In qHTS, concentration-response curves come from the screen itself.)

In test [2] the test system is Es-2. The test is described as above. The following applies: Gynecologic cancer cell panel viability, ATPlite luminescence, 48 h; series mostly up to 57.5 µM. The essentials:
as §1
(In general: Cellular ATP, detected with luciferase, serves as a proxy for viable cell number.)

Test [3] concerns HeLa. The description is as above. Particulars: Gynecologic cancer cell panel viability, ATPlite luminescence, 48 h; series mostly up to 57.5 µM. A digest of the protocol:
as §1

The subject of test [4] is Hek293T. The description is as above. The following applies: Gynecologic cancer cell panel viability, ATPlite luminescence, 48 h, control line for the selectivity index; series mostly up to 57.5 µM. The essentials: as §1
The test system of test [5] is JEG-3. The description is as above. The following applies: Gynecologic cancer cell panel viability, ATPlite luminescence, 48 h; series mostly up to 57.5 µM. The essentials:
as §1

Test [6] deals with PA-1. The description is as above. The following applies: Gynecologic cancer cell panel viability, ATPlite luminescence, 48 h; series mostly up to 57.5 µM. A digest of the protocol:
as §1

Test [7] concerns Tov-21-G. Described as above. The following applies: Gynecologic cancer cell panel viability, ATPlite luminescence, 48 h; series mostly up to 57.5 µM. A digest of the protocol:
as §1

The test system of test [8] is Tov112D. Described as above. Particulars: Gynecologic cancer cell panel viability, ATPlite luminescence, 48 h; series mostly up to 57.5 µM. A digest of the protocol: as §1
Test [9] relates to OV90. The description is as above. The following applies: Gynecologic cancer cell panel viability, ATPlite luminescence, 48 h; series mostly up to 57.5 µM. A digest of the protocol: as §1
Test [10] concerns CAOV3. The test is described as above. Particulars: Gynecologic cancer cell panel viability, ATPlite luminescence, 48 h; series mostly up to 57.5 µM. A digest of the protocol: as §1
Test [11] deals with CASKI. Described as above. Particulars: Gynecologic cancer cell panel viability, ATPlite luminescence, 48 h; series mostly up to 57.5 µM. A digest of the protocol:
as §1

Test [12] deals with SKOV3. Described as above. Particulars: Gynecologic cancer cell panel viability, ATPlite luminescence, 48 h; series mostly up to 57.5 µM. The essentials: as §1
The nature of test [13]: qHTS assay to identify inhibitors of the type 1 interferon - major histocompatibility complex class I in skeletal muscle: Counter screen cell viability and HiBit confirmation (AID 1347412). Further: nearly all actives have a fitted effect of over 60% in size. The following applies: iHSKM muscle cells + IFN-b, HiBiT or CellTiter-Glo, 24 h; Viability; at 45.9 µM (top of the series). A digest of the protocol: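 HLA-B*08:01–HiBiT knock-in immortalized human myoblasts (C25cl48) stimulated with 4.0 ng/ml human IFN-beta and dosed with compound in a 12-point 1:3 titration (top final 46 uM). After 24 hrs at 37 C, HiBiT lytic luminescence or CellTiter Glo ATP read out.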

Results filed as inconclusive are left out. Values without a mark were called inactive. Activity calls are given as the source filed them. The call rests on the fitted dose curve; in most records, active means well fitted curve in the direction sought with a large enough effect; inconclusive means small, poorly fitted or top-dose-only effect, or another doubt; inactive means no such curve, though single readings can be large; an effect the other way counts as inactive or inconclusive.
On the % scale 0 is the no-effect control and ±100 the full control effect.

For `CN(C)CCC(CSc1ccccc1)Nc1ccc(S(=O)(=O)NC(=O)c2ccc(N3CCN(Cc4ccccc4-c4ccc(Cl)cc4)CC3)cc2)cc1[N+](=O)[O-]` (centres undefined), the Potency entry in [1], in test [2], in test [3], in [4], in test [5] and in test [6] was “inactive” throughout. Besides, the Potency entry in test [7] and in test [8] was “inactive” each time.

For the compound `CCN(CC)C(=O)c1ccc(Nc2nc(OCC3CCCCC3)c3[nH]cnc3n2)cc1`, the Potency entry in test [1], in [2], in [4], in [5], in test [9] and in test [8] was “inactive” in each case. Also, the Potency in [3] is 28.2 µM (active).

Regarding `N#Cc1ccc(COc2ccc(-c3cccc4nc(NC(=O)C5CC5)nn34)cc2)cn1`, the Potency in [10] was 22.4 µM (active). Further, the Potency result in test [11], in test [2], in test [3], in test [4], in [5] and in test [9] was “inactive” in each case. The Potency entry in test [6] and in [7] was “inactive” each time.

For the compound `Cc1sc2c(c1C)C(c1ccc(Cl)cc1)=N[C@@H](CC(=O)Nc1ccc(OCCOCCOCCOCCNc3cccc4c3C(=O)N(C3CCC(=O)NC3=O)C4=O)cc1)c1nnc(C)n1-2` (some centres undefined), the Potency entry in [1] and in test [4] was “inactive” each time. In [12], the Potency was 2.82 µM (active). The activity change, negative = inhibition in test [13] is 0.552%.

With `COc1ccccc1N1CCN(CC(C(=O)NC(C)(C)C)c2ccccc2)CC1` (centres undefined), the Potency entry in [10], in [11], in test [2], in test [3], in [4] and in test [5] was “inactive” in each case. Moreover, the Potency entry in test [9], in test [6], in test [12], in test [7] and in [8] was “inactive” throughout.

Take `O=C(NCCCCCCCCNC(=O)C(Cl)Cl)C(Cl)Cl`: the Potency result in test [1], in test [2], in [3], in [4], in test [5] and in [6] was “inactive” each time. Besides, the Potency entry in test [7] and in test [8] was “inactive” throughout.

As to `CC(C)CCNC(=O)[C@H](CC(C)C)NC(=O)[C@H]1O[C@@H]1C(=O)O`, in test [10], the Potency result is “inactive”.

As for `CC(CCC1(O)OC2CC3C4CC=C5CC(O[C@@H]6O[C@H](CO)[C@@H](O[C@@H]7O[C@@H](C)[C@H](O)[C@@H](O)[C@H]7O)[C@H](O)[C@H]6O[C@@H]6O[C@@H](C)[C@H](O)[C@@H](O)[C@H]6O)CCC5(C)C4CCC3(C)C2C1C)CO[C@@H]1O[C@H](CO)[C@@H](O)[C@H](O)[C@H]1O` (some centres undefined), the activity change, negative = cytotoxicity in test [10] was -11% [at 11.6 µM]; in [11], 1.54% [at 11.6 µM]; in test [2], 4.17% [at 11.6 µM]; in test [3] it was -7.05% [at 11.6 µM]; in [4] it was 4.44% [at 11.6 µM]; in [5], 10.4% [at 11.6 µM]. In addition, the figures for the activity change, negative = cytotoxicity in test [9], in test [7] and in [8] were -6.71% [at 11.6 µM], -14.2% [at 11.6 µM] and -1.44% [at 11.6 µM], respectively.

For the compound `COC1CC(O[C@H]2CC[C@]3(C)C4CC[C@@]5(C)C(=O)[C@]4(CC[C@@H]3C2)CC[C@@H]5C2=CC(=O)OC2)OC(C)C1OC1OC(COC2OC(CO)C(O)C(O)C2O)C(O)C(O)C1O` (some centres undefined), the Potency in test [1] is 2.82 µM (active); in test [2], 2.82 µM (active); in test [6], 3.16 µM (active); in [7], 2.24 µM (active); in [8], 1.12 µM (active).

Consider `O=C(c1ccc(Cl)cc1)N1CCN(c2ccnc3cc(Cl)ccc23)CC1`, for which the Potency result in [10], in [11], in test [2], in test [3], in [4] and in test [5] was “inactive” throughout. Besides, the Potency result in [9], in test [6], in test [12], in test [7] and in test [8] was “inactive” in each case.

Take `Cc1c(NC(=O)c2cc3c(s2)CCCC3)cccc1-c1cn(C)c(=O)c(Nc2ccc(C3C(=O)N(C)CCN3C)cc2)n1` (centres undefined): the Potency result in [1], in test [2] and in [4] was “inactive” in each case.

Turning to `Cc1cc2occ(CN(C)CCN(C)Cc3cn(-c4cccc(C(F)(F)F)c4)c4ccccc34)c(=O)c2cc1C`, the Potency in test [1] is 31.6 µM (active); in [7], 28.2 µM (active).

Take `CC(=O)Nc1nc(C)c(-c2nc(N3CCCC(O)C3)no2)s1` (centres undefined): the Potency entry in [1], in test [2] and in test [8] was “inactive” each time.

For `CC(C)C[C@@H](N)C(=O)N[C@H]1C(=O)N[C@@H](CC(N)=O)C(=O)N[C@H]2C(=O)N[C@H]3C(=O)N[C@H](C(=O)N[C@H](C(=O)O)c4cc(O)cc(O)c4-c4cc3ccc4O)[C@H](O)c3ccc(c(Cl)c3)Oc3cc2cc(c3O[C@@H]2O[C@H](CO)[C@@H](O)[C@H](O)[C@H]2O[C@H]2C[C@](C)(N)[C@H](O)[C@H](C)O2)Oc2ccc(cc2Cl)[C@H]1O`, the Potency entry in test [10] is “inactive”.

Regarding `C/C=C(\C)C(=O)O[C@H]1C=C(CO)C(=O)[C@H](OC(C)=O)[C@H]1C(C)C`, in test [1], the Potency was 12.6 µM (active). Besides, the Potency result in test [3], in test [9] and in test [8] was “inactive” in each case.

Consider `CCNC(=O)c1noc(-c2cc(Cl)c(O)cc2O)c1-c1ccc(OC)cc1`, for which the Potency in test [1] is 1.12 µM (active); in test [4] it was 0.355 µM (active); in [6], 0.562 µM (active); in [12], 2.82 µM (active); in test [7], 0.562 µM (active); in [8], 0.501 µM (active). The Potency result in test [9] is “inactive”.

With `O=S(=O)(c1ccc(Cl)cc1)N1CCN(c2ccnc3cc(Cl)ccc23)CC1`, the Potency entry in test [10], in test [11], in [2], in [3], in [4] and in [5] was “inactive” in each case. Moreover, the Potency result in [9], in test [6], in test [12], in test [7] and in [8] was “inactive” throughout.

Regarding `CCCCc1c(-c2ccc(OC)cc2)[nH]c2nccnc12`, the Potency entry in [10], in test [11], in test [2], in [3], in [4] and in test [5] was “inactive” in each case. The Potency entry in test [9], in [6], in test [7] and in test [8] was “inactive” each time.

For the compound `CCCC(CCC)C(=O)Nc1ccn([C@@H]2O[C@H](CO)[C@@H](O)C2(F)F)c(=O)n1`, the Potency entry in test [1], in test [3], in [4] and in [5] was “inactive” throughout. Further, the Potency in test [8] is 10 µM (active).

As to `Nc1nc(NC2CC2)cc(-c2cccc(Cl)c2Cl)n1`, the Potency entry in test [1] and in [9] was “inactive” throughout. Moreover, the Potency in test [3] was 20 µM (active); in [6], 28.2 µM (active); in test [12] it was 14.1 µM (active); in [8] it was 12.6 µM (active).

Regarding `C=C1C(=O)O[C@@H]2C[C@H](C)[C@@H]3CC(=O)C(C)=C3C[C@H]12`, the Potency in test [1] was 28.2 µM (active). Besides, the Potency entry in test [3] is “inactive”.

In the case of `CC(C)CCNC(=O)c1ccc2c(c1)nc(Nc1n[nH]c3ccc(-c4ccccc4OC(F)(F)F)cc13)n2C1CCC(O)CC1` (centres undefined), the Potency result in test [10], in test [11], in [2], in [3], in test [4] and in test [5] was “inactive” throughout. The Potency entry in test [9], in test [6], in test [12], in test [7] and in test [8] was “inactive” each time.

Consider `Cc1cc2c(c(=O)o1)C=C1CC[C@H]([C@H](C)Cn3cnc(=N)c4[nH]cnc43)C[C@@H]1O2`, for which the Potency result in test [10], in [11], in test [2], in test [3], in test [4] and in test [5] was “inactive” in each case. Besides, the Potency result in test [9], in test [6], in [12], in test [7] and in [8] was “inactive” in each case.

The values above are taken from PubChem BioAssay (NCATS).
